Source: PubChem BioAssay (NCATS)
Several values for one entry are separate records, joined by “and”; a condition that tells them apart may be missing. Equal values may be shown once. Results filed as inconclusive are left out. Entries that show only a call come without a potency. Some structures have more than one record in an assay (separate samples or runs), and their calls can disagree. Activity calls are given as the source filed them. Unless noted, calls follow the shape of the dose curve; as a rule, active = well fitted curve in the direction sought with a large enough effect; inconclusive = small, poorly fitted or top-dose-only effect, or another doubt; inactive = no such curve, though single readings can be large; an effect the other way counts as inactive or inconclusive.

What was measured:
[1] = Primary qHTS for small molecule stabilizers of the endoplasmic reticulum resident proteome: Secreted ER Calcium Modulated Protein (SERCaMP) assay (AID 1508630); also: potency is read from the fitted curve at half-maximal effect
Method in brief: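 The SH-SY5Y reporter protocol was run at 3 concentrations up to 38.3 uM (primary) or 11 concentrations (follow-up): 16 h compound, 100 nM thapsigargin for 4 h, then extracellular luciferase luminescence.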

[2] = target: Cytochrome P450 2D6 (Homo sapiens) (UniProt P10635); assay: Cytochrome P450 family 2 subfamily D member 6 (CYP2D6) small molecule antagonists: luciferase biochemical (cell-free) qHTS assay (AID 1645840; active = well fitted curve in the direction sought with a large enough effect in the repeat runs; an effect the other way counts as inactive or inconclusive; also: nearly all actives have a fitted effect of over 55% in size; also: potency is read from the fitted curve at half-maximal effect)
Method in brief: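 P450-Glo CYP2D6 system: proluciferin substrate converted by enzyme to luciferin, read by luminescence proportional to activity. Enzyme-substrate mix with compound 10 min at room temperature, then NADPH regeneration 1 h before detection reagent.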

[3] = target: Cytochrome P450 2C9 (Homo sapiens) (UniProt P11712); assay: Cytochrome P450 family 2 subfamily C member 9 (CYP2C9) small molecule antagonists: luciferase biochemical (cell-free) qHTS assay (AID 1645842; active = well fitted curve in the direction sought with a large enough effect in the repeat runs; an effect the other way counts as inactive or inconclusive; also: nearly all actives have a fitted effect of over 55% in size; also: potency is read from the fitted curve at half-maximal effect)
Method in brief: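 P450-Glo CYP2C9 system: proluciferin substrate with enzyme in mix containing 0.4% BSA, 10 min at room temperature, then NADPH regeneration solution added and incubated 1 h at 37C. Detection reagent stopped reaction; luminescence read after 20 min as RLU.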

[4] = Primary qHTS for inhibitors of nuclear receptor binding SET domain protein 2 (NSD2) in an RCH-ACV wild type WT cells (2C) (AID 1645877); also: nearly all actives have a fitted effect of over 70% in size; also: potency is read from the fitted curve at half-maximal effect
[5] = Primary qHTS for inhibitors of nuclear receptor binding SET domain protein 2 (NSD2) in an isogenic RCH-ACV NSD2 p.E1099K mutant (9B) (AID 1645876); also: nearly all actives have a fitted effect of over 70% in size; also: potency is read from the fitted curve at half-maximal effect
[6] = target: Cytochrome P450 3A4 (Homo sapiens) (UniProt P08684); assay: Cytochrome P450 family 3 subfamily A member 4 (CYP3A4) small molecule antagonists: luciferase qHTS assay (AID 1645841; active = well fitted curve in the direction sought with a large enough effect in the repeat runs; an effect the other way counts as inactive or inconclusive; also: nearly all actives have a fitted effect of over 45% in size)
Method in brief: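 P450-Glo CYP3A4 enzyme with proluciferin substrate preincubated 10 min with compound at room temperature, then NADPH regeneration 1 h. Luciferin detection reagent added for 20 min; luminescence recorded. Ketoconazole positive control.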

[7] = A High-Content qHTS Against Drug Library for the Identification of Small Molecules that Inhibit DYT1 Early Onset Primary Dystonia-Associated Cell Pathology (AID 1645839; calls by dose curve; also: series mostly up to about 46 µM)
Method in brief: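 Cells were seeded and left for 24 h, then dosed with compound alongside tetracycline induction of mutant EGFP-TorsinA. They were incubated for 48 h, fixed in 4% paraformaldehyde, permeabilized and imaged for mislocalization (%pathology) and cell count.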

[8] = target: N-terminal Xaa-Pro-Lys N-methyltransferase 1 (Homo sapiens) (UniProt Q9BV86); assay: Confirmatory qHTS for Inhibitors of N-terminal methyltransferase 1 (NTMT1): MTaseGlo Assay (AID 1645874); also: nearly all actives have a fitted effect of over 65% in size; also: potency is read from the fitted curve at half-maximal effect
Method in brief: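 SPKRIA peptide at 1 uM was methylated by 125 nM NTMT1 using 100 uM SAM over 30 min at room temperature, following a 15 min compound preincubation. Product SAH was detected luminescently.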

Cytochrome P450 2D6 (Homo sapiens), sequence (P10635 whole entry, looked up): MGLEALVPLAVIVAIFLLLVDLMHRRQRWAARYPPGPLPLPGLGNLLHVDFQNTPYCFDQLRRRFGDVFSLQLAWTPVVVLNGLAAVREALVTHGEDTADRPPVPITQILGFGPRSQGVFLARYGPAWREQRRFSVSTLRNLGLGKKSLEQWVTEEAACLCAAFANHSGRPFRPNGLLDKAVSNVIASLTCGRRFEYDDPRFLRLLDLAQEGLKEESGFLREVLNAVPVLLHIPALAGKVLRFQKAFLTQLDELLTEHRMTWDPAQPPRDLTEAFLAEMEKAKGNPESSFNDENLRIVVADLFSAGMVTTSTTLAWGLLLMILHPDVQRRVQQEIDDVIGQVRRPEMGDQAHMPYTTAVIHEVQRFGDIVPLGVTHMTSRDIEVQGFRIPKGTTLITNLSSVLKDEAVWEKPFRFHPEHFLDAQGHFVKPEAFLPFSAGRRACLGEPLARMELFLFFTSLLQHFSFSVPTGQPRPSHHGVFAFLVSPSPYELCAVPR
Cytochrome P450 2C9 (Homo sapiens), sequence (P11712 whole entry, looked up): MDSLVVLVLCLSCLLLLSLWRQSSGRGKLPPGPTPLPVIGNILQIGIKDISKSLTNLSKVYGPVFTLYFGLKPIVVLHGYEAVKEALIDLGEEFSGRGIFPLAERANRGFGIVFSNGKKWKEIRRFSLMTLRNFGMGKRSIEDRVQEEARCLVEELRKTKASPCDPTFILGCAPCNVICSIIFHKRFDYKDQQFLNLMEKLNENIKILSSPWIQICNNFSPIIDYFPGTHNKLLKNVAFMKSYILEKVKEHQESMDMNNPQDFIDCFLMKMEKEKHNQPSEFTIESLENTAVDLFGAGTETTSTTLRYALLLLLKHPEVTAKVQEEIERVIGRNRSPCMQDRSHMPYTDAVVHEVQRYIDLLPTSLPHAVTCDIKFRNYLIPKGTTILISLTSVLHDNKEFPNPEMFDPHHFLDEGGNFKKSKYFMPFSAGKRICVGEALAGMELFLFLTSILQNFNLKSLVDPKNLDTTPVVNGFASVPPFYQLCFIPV
N-terminal Xaa-Pro-Lys N-methyltransferase 1 (Homo sapiens), sequence (Q9BV86 whole entry, looked up): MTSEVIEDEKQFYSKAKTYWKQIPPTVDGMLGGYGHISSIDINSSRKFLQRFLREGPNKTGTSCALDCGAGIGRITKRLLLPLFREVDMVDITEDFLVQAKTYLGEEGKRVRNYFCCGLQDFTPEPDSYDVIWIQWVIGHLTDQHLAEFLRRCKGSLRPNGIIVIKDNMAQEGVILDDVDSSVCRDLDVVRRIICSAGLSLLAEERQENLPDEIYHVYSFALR
Cytochrome P450 3A4 (Homo sapiens), sequence (P08684 whole entry, looked up): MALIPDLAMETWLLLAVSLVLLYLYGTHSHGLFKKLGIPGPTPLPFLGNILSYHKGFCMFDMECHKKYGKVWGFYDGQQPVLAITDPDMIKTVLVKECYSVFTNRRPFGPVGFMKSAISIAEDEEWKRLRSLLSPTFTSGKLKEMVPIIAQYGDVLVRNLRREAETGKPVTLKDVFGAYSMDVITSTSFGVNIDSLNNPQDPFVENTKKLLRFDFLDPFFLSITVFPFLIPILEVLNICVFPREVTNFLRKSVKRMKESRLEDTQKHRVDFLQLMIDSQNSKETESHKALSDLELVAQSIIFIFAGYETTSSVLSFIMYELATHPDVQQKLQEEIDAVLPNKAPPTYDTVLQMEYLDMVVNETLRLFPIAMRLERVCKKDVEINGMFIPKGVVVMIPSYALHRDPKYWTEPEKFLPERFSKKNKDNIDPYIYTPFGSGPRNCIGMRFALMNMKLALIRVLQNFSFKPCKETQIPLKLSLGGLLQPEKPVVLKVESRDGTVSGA

Row | SMILES | Potency [1] | Potency [2] | Potency [3] | Potency [4] | Potency [5] | outcome [6] | outcome [7] | Potency [8]
1 | CN(C)CCOc1cc(-c2cn[nH]c2)ccc1NC(=O)C1COc2ccccc2O1 (centres undefined) | inactive | 2.68 µM (active) | 0.674 µM (active) | 4.59 µM (active) | – | – | – | –
2 | CN(C)c1nc(Cc2ccc(NC(=O)c3ccc(C(F)(F)F)cc3)cc2)nc(N(C)C)c1CC(=O)O | inactive | inactive | inactive | inactive | inactive | – | – | –
3 | CC[C@H](C)C(=O)O[C@H]1C[C@H](O)C=C2C=C[C@H](C)[C@H](CC[C@@H](O)C[C@@H](O)CC(=O)O)[C@H]21 | inactive | inactive | inactive | inactive | inactive | inactive | – | –
4 | C[C@@H]1C[C@H]2[C@@H]3CCC4=CC(=O)C=C[C@]4(C)[C@@]3(F)[C@@H](O)C[C@]2(C)[C@@]1(O)C(=O)CO | inactive | – | – | 0.0332 µM (active) | – | – | inactive | –
5 | COc1nccc(-c2c(-c3ccc(F)cc3)ncn2C2CCC(O)CC2)n1 (centres undefined) | inactive | inactive | inactive | 20.9 µM (active) | – | – | – | –
6 | CC(C)(O)CC(=O)NCCn1ccc2ncnc(Nc3ccc(Oc4cccc(C(F)(F)F)c4)c(Cl)c3)c21 | inactive | 12 µM (active) | 5.35 µM (active) | 20.5 µM (active) and 13.2 µM (active) | 20.5 µM (active) and 11.8 µM (active) | – | – | –
7 | c1ccc(-c2oc3ncnc(NC[C@@H]4CCCO4)c3c2-c2ccccc2)cc1 | inactive | 10.7 µM (active) | 7.56 µM (active) | inactive and 18.3 µM (active) | inactive | – | – | 8.91 µM (active)
8 | COc1cc(Nc2nc3ccccc3nc2NS(=O)(=O)c2ccc(NC(=O)c3ccc(C)c(OC)c3)cc2)cc(OC)c1 | 8.41 µM (active) | inactive | 7.56 µM (active) | inactive | inactive | – | – | –
9 | Cc1ccc2c(c1)c1c(n2CCc2ccc(C)nc2)CCN(C)C1 | inactive | 8.49 µM (active) | 10.7 µM (active) | – | 14.5 µM (active) | – | – | –
10 | CCNC(=O)c1noc(-c2cc(C(C)C)c(O)cc2O)c1-c1ccc(CN2CCOCC2)cc1 | inactive | 1.34 µM (active) | 2.39 µM (active) | 18.3 nM (active) and 13.2 nM (active) | 18.3 nM (active) and 11.8 nM (active) | – | – | inactive
11 | Cc1cc(C(C)Nc2ccccc2)c2nc(N3CCOCC3)cc(=O)n2c1 (centres undefined) | inactive | – | 1.07 µM (active) | 2.3 µM (active) and 2.63 µM (active) | 2.3 µM (active) and 2.63 µM (active) | – | – | –
12 | Cc1cc(OCCCS(C)(=O)=O)cc(C)c1-c1cccc(COc2ccc3c(c2)OC[C@H]3CC(=O)O)c1 | inactive | – | 21.3 µM (active) | – | – | – | – | –
13 | CN(C)CCN(Cc1ccc(Cl)cc1)c1ccccn1 | inactive | 0.0692 µM (active) | – | – | inactive | – | – | –
14 | CSc1cccc(Nc2ncc3cc(-c4c(Cl)cccc4Cl)c(=O)n(C)c3n2)c1 | inactive | – | 4.25 µM (active) | 2.06 µM (active) | 2.06 µM (active) | – | – | –
15 | CNC(=O)c1c(-c2ccc(F)cc2)oc2cc(N(CCO)S(C)(=O)=O)c(C3CC3)cc12 | inactive | – | 10.7 µM (active) | inactive | inactive | – | – | –
16 | C[C@@H](N)c1ccc(C(=O)Nc2ccnc3[nH]ccc23)cc1 | inactive | – | inactive | 4.17 µM (active) | 9.34 µM (active) | – | – | –
17 | C[C@H]1COC2=C1C(=O)C(=O)c1c2ccc2c1CCCC2(C)C | inactive | – | 19 µM (active) | – | – | – | – | –
18 | O=S(=O)(O)c1ccc2cc(N=Nc3cc(S(=O)(=O)O)c4cccnc4c3O)ccc2c1 | inactive | – | inactive | inactive | inactive | – | – | –
19 | CC1(COc2ccc3c(c2)ncn3-c2ccc3cccc(N4CCC(N)CC4)c3n2)COC1 | inactive | 15.1 µM (active) | – | 2.05 µM (active) and 1.86 µM (active) | 1.83 µM (active) and 1.32 µM (active) | – | – | –
20 | COc1cc2nccc(Oc3ccc(NC(=O)Nc4cc(C)on4)c(Cl)c3)c2cc1OC | inactive | – | 19 µM (active) | – | 649 nM (active) and 3.72 µM (active) | – | – | –
21 | CNC1CCC(N(Cc2cccc(-c3ccncc3)c2)C(=O)c2sc3ccccc3c2Cl)CC1 (centres undefined) | inactive | – | 10.7 µM (active) | 5.78 µM (active) and 7.42 µM (active) | 5.15 µM (active) and 9.34 µM (active) | – | – | –
22 | O[C@@H](COc1cccc2ncccc12)CN1CCN(C2c3ccccc3[C@@H]3[C@H](c4ccccc42)C3(F)F)CC1 (some centres undefined) | inactive | – | 10.7 µM (active) | – | 15 µM (active) | – | – | –
